The supplement of paper PMC10849652
The full data set covers some 7,900 targets. This sample favours those with a hit. About 0.6% of all pairs of compound and target were hits. A number with no mark means an inactive call.

Key:
Assay in all cases: log2 fold change, soluble protein after heating vs DMSO (PISA); higher = thermal stabilisation; K562 cells, 10 uM, 30 min; active = over 0.2 and 3.5 SD of the protein, either way, in both replicates (recomputed)
[1] = compound: COC1=CC=C(C=C1)CN2C=CC3=C2C=C(C=C3)C(=O)NO
Procedure, shortened: (§1)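 K562 cells at 2×10^6 cells/mL were treated with 10 μM compound for 30 min. Aliquots were heated for 3 min across 48°C-58°C, pooled, and extracted in PBS with 0.5% NP-40 at 4°C; soluble protein was the supernatant after 21,000xg for 90 min. Soluble protein was quantified by TMTpro 16plex LC-MS/MS with channel sums equalised, and reported as log2 fold change in thermal stability against DMSO controls, with values from duplicates.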

[2] = compound: CON(C)C(=O)N1N=C(c2cc(F)ccc2F)S[C@@]1(CCCN)c1ccccc1 [filanesib]
Procedure, shortened: as §1

[3] = compound: CO[C@H]1C[C@@H]2CC[C@@H](C)[C@@](O)(O2)C(=O)C(=O)N2CCCC[C@H]2C(=O)O[C@H]([C@H](C)C[C@@H]2CC[C@H](n3cnnn3)[C@H](OC)C2)CC(=O)[C@H](C)/C=C(\C)[C@@H](O)[C@@H](OC)C(=O)[C@H](C)C[C@H](C)/C=C/C=C/C=C/1C [zotarolimus]
Procedure, shortened: as §1

[4] = compound: COc1cc(C(=O)O)ccc1NC(=O)[C@@H]1N[C@@H](CC(C)(C)C)[C@](C#N)(c2ccc(Cl)cc2F)[C@H]1c1cccc(Cl)c1F [idasanutlin]
Procedure, shortened: as §1

[5] = compound: COc1cc(Nc2ncc3c(n2)-c2ccc(Cl)cc2C(c2c(F)cccc2OC)=NC3)ccc1C(=O)O [alisertib]
Procedure, shortened: as §1

[6] = compound: COc1cc2nc(-c3cc(F)ccc3O)nc(N[C@@H]3CNC[C@H]3C(C)(C)O)c2cc1OC
Procedure, shortened: as §1

[7] = compound: COc1cc2ncnc(Nc3ccc(F)c(Cl)c3)c2cc1OCCCN1CCOCC1 [gefitinib]
Procedure, shortened: as §1

[8] = compound: COc1cccc2cc(-c3nc([C@H]4CC[C@H](C(=O)O)CC4)n4ncnc(N)c34)[nH]c12
Procedure, shortened: as §1

[9] = compound: CS(=O)(=O)CCNCc1ccc(-c2ccc3ncnc(Nc4ccc(OCc5cccc(F)c5)c(Cl)c4)c3c2)o1 [lapatinib]
Procedure, shortened: as §1

[10] = compound: CS(=O)(=O)N1CCN(Cc2cc3nc(-c4cccc5[nH]ncc45)nc(N4CCOCC4)c3s2)CC1 [pictilisib]
Procedure, shortened: as §1

[11] = compound: CS(=O)(=O)c1ccc(-c2cnc(N)c(C(=O)Nc3ccccc3)n2)cc1
Procedure, shortened: as §1

[12] = compound: C[C@@H](Oc1cc(-c2cnn(C3CCNCC3)c2)cnc1N)c1c(Cl)ccc(F)c1Cl [crizotinib]
Procedure, shortened: as §1

[13] = compound: C[C@@H]1COCCN1C2=NC(=NC(=C2)C3(CC3)S(=O)(=O)C)C4=C5C=CNC5=CC=C4
Procedure, shortened: as §1

[14] = compound: C[C@H](C1=CC=C(C=C1)C(=O)NC2=C3C=CNC3=NC=C2)N
Procedure, shortened: as §1

[15] = compound: Cc1cc(Nc2cc(CN3CCOCC3)c3nc(C)c(Cc4ccc(Cl)cc4F)n3n2)n[nH]1 [gandotinib]
Procedure, shortened: as §1

[16] = compound: Cc1cc(Nc2cc(N3CCN(C)CC3)nc(Sc3ccc(NC(=O)C4CC4)cc3)n2)n[nH]1 [tozasertib]
Procedure, shortened: as §1

[17] = compound: Cc1ccc(-n2nc(C(C)(C)C)cc2NC(=O)Nc2ccc(OCCN3CCOCC3)c3ccccc23)cc1 [doramapimod]
Procedure, shortened: as §1

[18] = compound: Cc1ccc(C(=O)N(CCCN)[C@@H](c2nc3cc(Cl)ccc3c(=O)n2Cc2ccccc2)C(C)C)cc1 [ispinesib]
Procedure, shortened: as §1

[19] = compound: C[C@H](Nc1ncnc2nc[nH]c12)c1cc2cccc(Cl)c2c(=O)n1-c1ccccc1 [duvelisib]
Procedure, shortened: as §1

[20] = compound: Cc1cc(SCc2sc(-c3ccc(C(F)(F)F)cc3)nc2C)ccc1OCC(=O)O
Procedure, shortened: as §1

UniProt Q14839, sequence (Q14839 whole entry, looked up): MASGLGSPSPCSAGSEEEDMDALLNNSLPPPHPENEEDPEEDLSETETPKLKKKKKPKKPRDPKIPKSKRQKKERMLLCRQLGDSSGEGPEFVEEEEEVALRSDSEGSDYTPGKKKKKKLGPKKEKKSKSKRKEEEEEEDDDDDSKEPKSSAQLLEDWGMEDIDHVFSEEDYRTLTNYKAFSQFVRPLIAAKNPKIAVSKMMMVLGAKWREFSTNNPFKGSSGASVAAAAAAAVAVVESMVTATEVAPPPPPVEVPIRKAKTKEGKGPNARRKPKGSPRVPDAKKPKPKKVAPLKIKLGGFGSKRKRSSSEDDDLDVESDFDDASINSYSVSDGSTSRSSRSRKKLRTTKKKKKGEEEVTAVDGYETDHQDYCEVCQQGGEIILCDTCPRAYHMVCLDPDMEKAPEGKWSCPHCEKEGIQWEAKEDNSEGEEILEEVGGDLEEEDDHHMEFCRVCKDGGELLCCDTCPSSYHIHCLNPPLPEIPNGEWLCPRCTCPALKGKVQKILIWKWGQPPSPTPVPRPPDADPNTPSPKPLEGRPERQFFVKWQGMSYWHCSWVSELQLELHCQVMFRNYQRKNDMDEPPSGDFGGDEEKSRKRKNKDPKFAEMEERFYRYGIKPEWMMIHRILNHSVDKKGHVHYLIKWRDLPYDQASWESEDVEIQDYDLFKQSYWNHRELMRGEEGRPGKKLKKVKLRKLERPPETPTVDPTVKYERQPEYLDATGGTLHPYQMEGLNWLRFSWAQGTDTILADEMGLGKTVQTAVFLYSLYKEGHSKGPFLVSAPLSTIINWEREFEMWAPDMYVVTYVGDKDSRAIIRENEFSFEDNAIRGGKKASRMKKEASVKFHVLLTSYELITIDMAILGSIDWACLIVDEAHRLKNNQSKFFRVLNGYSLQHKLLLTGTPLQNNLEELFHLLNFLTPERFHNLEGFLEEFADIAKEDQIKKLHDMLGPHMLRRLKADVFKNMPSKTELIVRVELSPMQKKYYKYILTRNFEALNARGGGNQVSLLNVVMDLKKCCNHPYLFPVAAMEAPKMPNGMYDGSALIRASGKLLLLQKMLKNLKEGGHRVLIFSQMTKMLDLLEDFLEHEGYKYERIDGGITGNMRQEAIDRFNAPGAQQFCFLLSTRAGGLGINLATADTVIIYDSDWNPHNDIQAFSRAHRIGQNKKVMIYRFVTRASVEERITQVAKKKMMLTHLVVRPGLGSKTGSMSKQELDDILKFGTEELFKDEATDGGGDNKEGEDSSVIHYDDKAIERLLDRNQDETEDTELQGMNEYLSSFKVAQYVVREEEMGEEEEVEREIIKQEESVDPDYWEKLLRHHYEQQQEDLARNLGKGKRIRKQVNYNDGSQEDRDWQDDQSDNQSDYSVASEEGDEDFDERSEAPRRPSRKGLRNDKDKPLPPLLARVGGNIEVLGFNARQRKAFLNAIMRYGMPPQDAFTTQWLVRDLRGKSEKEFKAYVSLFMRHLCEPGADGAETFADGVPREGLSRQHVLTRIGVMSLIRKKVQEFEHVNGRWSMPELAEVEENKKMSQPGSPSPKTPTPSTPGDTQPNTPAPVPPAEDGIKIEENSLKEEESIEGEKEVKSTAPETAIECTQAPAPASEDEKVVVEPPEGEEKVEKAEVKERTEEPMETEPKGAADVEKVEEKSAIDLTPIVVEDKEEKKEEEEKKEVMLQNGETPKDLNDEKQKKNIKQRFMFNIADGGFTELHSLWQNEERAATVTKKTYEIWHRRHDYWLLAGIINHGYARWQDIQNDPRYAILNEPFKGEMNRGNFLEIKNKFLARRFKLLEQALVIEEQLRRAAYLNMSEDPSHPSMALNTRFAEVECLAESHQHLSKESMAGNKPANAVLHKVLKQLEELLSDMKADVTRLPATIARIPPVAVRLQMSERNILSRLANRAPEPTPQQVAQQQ
UniProt Q8N1G2, sequence (Q8N1G2 whole entry, looked up): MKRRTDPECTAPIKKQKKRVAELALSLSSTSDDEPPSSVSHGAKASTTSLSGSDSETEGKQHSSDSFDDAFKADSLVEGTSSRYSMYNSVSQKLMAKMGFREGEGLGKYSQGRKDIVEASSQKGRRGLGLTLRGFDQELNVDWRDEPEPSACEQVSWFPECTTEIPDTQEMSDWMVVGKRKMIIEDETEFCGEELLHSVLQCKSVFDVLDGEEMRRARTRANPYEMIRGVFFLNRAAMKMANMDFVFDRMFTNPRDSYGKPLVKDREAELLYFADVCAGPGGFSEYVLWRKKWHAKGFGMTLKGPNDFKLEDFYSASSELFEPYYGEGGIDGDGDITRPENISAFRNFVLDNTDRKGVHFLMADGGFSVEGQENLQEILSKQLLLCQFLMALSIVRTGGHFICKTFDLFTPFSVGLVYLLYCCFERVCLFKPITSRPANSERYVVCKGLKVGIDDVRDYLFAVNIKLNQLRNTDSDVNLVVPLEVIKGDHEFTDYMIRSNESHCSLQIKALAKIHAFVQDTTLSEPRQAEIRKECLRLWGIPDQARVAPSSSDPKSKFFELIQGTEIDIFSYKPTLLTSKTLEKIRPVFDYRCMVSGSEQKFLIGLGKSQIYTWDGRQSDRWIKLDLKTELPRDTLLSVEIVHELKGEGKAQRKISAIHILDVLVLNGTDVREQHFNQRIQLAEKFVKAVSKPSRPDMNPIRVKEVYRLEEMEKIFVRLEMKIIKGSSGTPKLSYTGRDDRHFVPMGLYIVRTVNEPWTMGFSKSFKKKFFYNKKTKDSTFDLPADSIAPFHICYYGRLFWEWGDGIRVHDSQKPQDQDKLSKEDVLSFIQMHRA
UniProt A5YKK6, sequence (A5YKK6 whole entry, looked up): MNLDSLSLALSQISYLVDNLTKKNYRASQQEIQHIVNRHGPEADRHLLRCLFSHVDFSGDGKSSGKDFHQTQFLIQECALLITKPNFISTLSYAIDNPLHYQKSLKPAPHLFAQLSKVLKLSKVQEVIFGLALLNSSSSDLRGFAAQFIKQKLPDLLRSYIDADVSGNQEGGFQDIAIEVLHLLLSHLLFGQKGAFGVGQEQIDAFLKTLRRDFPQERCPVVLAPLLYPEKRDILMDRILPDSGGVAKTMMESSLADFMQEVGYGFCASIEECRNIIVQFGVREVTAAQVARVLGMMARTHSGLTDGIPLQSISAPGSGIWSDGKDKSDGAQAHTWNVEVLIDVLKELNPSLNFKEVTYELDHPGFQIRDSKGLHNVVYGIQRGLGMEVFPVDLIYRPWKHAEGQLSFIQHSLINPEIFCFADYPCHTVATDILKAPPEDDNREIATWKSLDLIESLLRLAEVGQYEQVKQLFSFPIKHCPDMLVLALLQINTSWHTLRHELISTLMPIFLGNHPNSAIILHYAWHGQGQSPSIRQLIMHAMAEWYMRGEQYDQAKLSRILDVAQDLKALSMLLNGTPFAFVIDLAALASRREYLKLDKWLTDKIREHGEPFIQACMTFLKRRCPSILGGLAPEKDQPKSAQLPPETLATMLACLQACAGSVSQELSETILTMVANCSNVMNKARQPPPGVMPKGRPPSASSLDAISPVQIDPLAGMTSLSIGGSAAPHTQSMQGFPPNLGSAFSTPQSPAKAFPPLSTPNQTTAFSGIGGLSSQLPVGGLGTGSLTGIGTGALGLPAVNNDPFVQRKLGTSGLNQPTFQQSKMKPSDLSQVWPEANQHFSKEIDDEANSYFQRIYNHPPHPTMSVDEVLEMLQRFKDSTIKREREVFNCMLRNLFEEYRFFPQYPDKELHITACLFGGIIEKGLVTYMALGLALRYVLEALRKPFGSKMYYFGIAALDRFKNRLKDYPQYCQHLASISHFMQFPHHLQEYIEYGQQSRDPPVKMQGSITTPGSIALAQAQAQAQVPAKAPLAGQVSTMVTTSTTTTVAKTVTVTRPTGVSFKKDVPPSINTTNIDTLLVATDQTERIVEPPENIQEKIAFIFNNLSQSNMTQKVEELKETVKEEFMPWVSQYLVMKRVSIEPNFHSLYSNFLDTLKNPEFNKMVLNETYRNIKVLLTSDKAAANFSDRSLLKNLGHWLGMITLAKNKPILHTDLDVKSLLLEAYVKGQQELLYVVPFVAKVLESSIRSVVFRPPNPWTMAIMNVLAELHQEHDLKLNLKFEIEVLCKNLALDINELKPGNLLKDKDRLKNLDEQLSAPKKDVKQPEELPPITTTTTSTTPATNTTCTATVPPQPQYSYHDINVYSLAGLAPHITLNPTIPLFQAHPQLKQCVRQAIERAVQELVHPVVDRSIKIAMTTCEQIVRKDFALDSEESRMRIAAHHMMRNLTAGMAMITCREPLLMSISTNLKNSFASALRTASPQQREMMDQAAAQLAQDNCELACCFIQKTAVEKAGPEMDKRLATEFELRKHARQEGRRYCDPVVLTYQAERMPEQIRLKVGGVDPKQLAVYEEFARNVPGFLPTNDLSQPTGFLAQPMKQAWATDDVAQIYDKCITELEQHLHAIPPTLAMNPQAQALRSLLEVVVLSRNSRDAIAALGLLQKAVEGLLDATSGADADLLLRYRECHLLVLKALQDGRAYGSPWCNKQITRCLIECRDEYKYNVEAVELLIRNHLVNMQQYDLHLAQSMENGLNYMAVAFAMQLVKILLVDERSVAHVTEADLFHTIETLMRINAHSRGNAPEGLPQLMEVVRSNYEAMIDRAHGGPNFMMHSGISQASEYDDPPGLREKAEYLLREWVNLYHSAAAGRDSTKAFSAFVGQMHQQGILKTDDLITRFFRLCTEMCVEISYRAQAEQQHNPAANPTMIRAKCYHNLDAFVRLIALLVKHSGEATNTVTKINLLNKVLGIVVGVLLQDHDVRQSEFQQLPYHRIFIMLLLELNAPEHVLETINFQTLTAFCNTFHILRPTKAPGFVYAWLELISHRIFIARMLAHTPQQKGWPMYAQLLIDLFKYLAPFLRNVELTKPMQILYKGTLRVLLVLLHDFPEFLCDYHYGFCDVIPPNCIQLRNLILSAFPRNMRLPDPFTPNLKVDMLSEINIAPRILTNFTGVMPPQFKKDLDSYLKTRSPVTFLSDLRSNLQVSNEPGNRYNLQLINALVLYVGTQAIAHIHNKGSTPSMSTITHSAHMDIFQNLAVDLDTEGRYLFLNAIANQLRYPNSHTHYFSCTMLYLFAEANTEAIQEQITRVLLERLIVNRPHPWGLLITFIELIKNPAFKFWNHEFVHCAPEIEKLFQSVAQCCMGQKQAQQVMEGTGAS

| Target | log2 fold change [1] | log2 fold change [2] | log2 fold change [3] | log2 fold change [4] | log2 fold change [5] | log2 fold change [6] | log2 fold change [7] | log2 fold change [8] | log2 fold change [9] | log2 fold change [10] | log2 fold change [11] | log2 fold change [12] | log2 fold change [13] | log2 fold change [14] | log2 fold change [15] | log2 fold change [16] | log2 fold change [17] | log2 fold change [18] | log2 fold change [19] | log2 fold change [20] |
| --- | --- | --- | --- | --- | --- | --- | --- | --- | --- | --- | --- | --- | --- | --- | --- | --- | --- | --- | --- | --- |
| CDCA2 (UniProt Q69YH5) | 0.278 | -0.036 | -0.04 | 0.018 | 0.585 | -0.079 | 0.109 | -0.011 | 0.204 | -0.127 | 0.161 | 0.025 | 0.041 | -0.021 | 0.098 | -0.159 | 0.088 | -0.04 |  |  |
| CETN2 (UniProt P41208) | -0.114 | 0.225 | -0.067 | 0.042 | -0.112 | 0.141 | 0.019 | 0.028 | -0.207 | 0.028 | 0.011 | 0.103 | 0.066 | 0.003 | 0.041 | -0.01 | 0.017 | 0.084 | -0.003 | -0.135 |
| CDC25B isoform 4 (UniProt P30305) | -0.038 | 0.005 | -0.056 | 0.052 | -0.018 | 0.026 | -0.013 | 0.068 | -0.012 | 0.03 | -0.104 |  | -0.216 | -0.057 | 0.122 |  | 0.132 | 0.019 |  |  |
| CMTR1 (UniProt Q8N1G2) | -0.337 (active) | 0.001 | -0.013 | -0.052 | -0.026 | 0.065 | 0.025 | 0.017 | -0.012 | 0.009 | 0.02 | 0.014 | 0.011 | 0.059 | 0.025 | 0.002 | -0.036 | -0.002 | 0.05 | 0.029 |
| CPSF3 (UniProt Q9UKF6) | -0.063 | 0.033 | 0.011 | -0.007 | -0.067 | -0.021 | 0 | -0.012 | 0.009 | -0.025 | -0.004 | 0.01 | 0.013 | -0.006 | -0.052 | 0.117 | 0 | -0.003 | 0.011 | 0.031 |
| CNOT1 (UniProt A5YKK6) | 0.002 | -0.019 | 0.02 | -0.032 | -0.022 | 0.053 | -0.021 | -0.031 | 0.02 | -0.046 | 0.006 | -0.087 | -0.034 | 0.033 | -0.043 | 0.045 | -0.025 | -0.038 | 0.013 | 0.076 |
| CNTN4 (UniProt Q8IWV2) | 0.1 | 0 | 0.017 | -0.148 | -0.399 | 0.341 | -0.039 | -0.169 | -0.047 | 0.222 | -0.03 | 0.064 | 0.148 | -0.099 | 0.144 | -0.051 | -0.095 | -0.046 | 0.102 | -0.087 |
| CHD4 isoform 2 (UniProt Q14839) | 0.04 | 0.079 | 0.019 | 0.045 | 0 | -0.099 | 0.055 | -0.097 | 0.013 | -0.028 | -0.02 | -0.08 | 0.098 | 0.057 | -0.009 | 0.233 | 0.014 | -0.05 | -0.021 | 0.186 |
| COPS4 (UniProt Q9BT78) | 0.219 (active) | -0.067 | 0.032 | -0.039 | -0.054 | -0.035 | -0.007 | 0.019 | 0.025 | -0.011 | -0.01 | 0.112 | 0.064 | -0.064 | 0.022 | 0.036 | -0.014 | 0.086 | 0.029 | 0.002 |
| CLCN3 isoform 2 (UniProt P51790) | 0.057 | -0.151 | -0.031 | -0.008 | 0.03 | -0.064 | -0.015 | 0.04 | 0.008 |  | -0.008 | -0.074 | 0.09 | -0.142 | 0.02 | 0.002 | 0.009 | -0.25 | 0.015 | -0.011 |
| CA1 (UniProt P00915) | -0.022 | -0.002 | -0.006 | -0.044 | -0.032 | -0.026 | 0.022 | 0.018 | -0.045 | 0.072 | 0.005 | 0 | 0.046 | -0.094 | -0.036 | 0.018 | -0.012 | 0.116 | -0.001 | 0.019 |
| CLTB (UniProt P09497) | 0.263 (active) | -0.053 | -0.006 | -0.02 | -0.106 | 0 | 0.017 | 0.028 | -0.014 |  | -0.058 | 0.007 | -0.004 | -0.047 | 0.026 | -0.011 | -0.012 | 0.085 | -0.035 | -0.056 |
| CHST11 (UniProt Q9NPF2) | 0.153 | 0.016 | 0.061 | -0.016 | -0.248 | -0.19 | -0.013 | 0.012 | 0.297 | -0.025 | 0.056 | -0.106 | -0.037 | 0.019 | 0.029 | -0.033 | 0.087 | -0.068 |  |  |
| COX6B1 (UniProt P14854) | -0.08 | 0.003 | 0.012 | 0 | 0.007 | 0.045 | 0.036 | 0.019 | -0.026 | 0.002 | -0.001 | 0.184 | 0.195 | 0 | -0.027 | 0.105 | -0.06 | 0.226 | 0.163 | 0 |
| CHST10 (UniProt O43529) | -0.11 | 0.021 | 0.088 | 0.062 | -0.014 | -0.073 | -0.071 | 0.088 | 0.058 | 0.027 | 0.235 | -0.206 | 0.014 | 0.009 | 0.087 | -0.037 | 0.015 | -0.009 |  |  |
| CLUH, A0A494C0R8 | 0.131 | 0.168 | -0.065 | 0.027 | 0.007 | -0.024 | 0.078 | -0.227 | -0.011 |  | 0.055 | -0.575 (active) | 0.205 | 0.037 | -0.214 | -0.11 | 0.113 | -0.028 | 0.646 (active) | -0.031 |
| CLSPN (UniProt Q9HAW4) | -0.076 | 0.053 | -0.034 | 0.107 | 0.004 | -0.111 | -0.019 | -0.018 | 0.053 |  | -0.028 | 0.039 | -0.04 | -0.046 | 0.047 | 0.049 | 0.001 | 0.107 | -0.045 | -0.104 |
